# Measured values from PubChem BioAssay (NCI).
# This is part of a sample that, as a whole, favours compounds with a hit. Of some 83,000 tested, about 20% had one in any assay.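 96-well plates, one dose, 48 hours. Percent growth reported; active if below 10.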 A number with no mark means an inactive call.
# Tested on: SR leukemia
# Assay: NCI-60 one-dose screen, 48 h (100 = growth as untreated, 0 = no growth, -100 = all killed)
# Details: 10 µM
smiles,measurement,value
CCn1c2ccc(O)cc2c2c(C)c3c[n+](C)ccc3c(C)c21,growth,21.2%
